Bioassay records from PubChem BioAssay.
MOR-DOR ag = OPRM1-OPRD1 heterodimerization agonism | P35372+P41143 | cells, luminescence | activation, % at 9.3 µM | 340,000 tested, 0.3% active | AID 504326; in the data active = activation above about 18%;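 also: 0% = vehicle-treated cells and 100% = reference agonist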
Target sequence (P35372 whole entry, looked up): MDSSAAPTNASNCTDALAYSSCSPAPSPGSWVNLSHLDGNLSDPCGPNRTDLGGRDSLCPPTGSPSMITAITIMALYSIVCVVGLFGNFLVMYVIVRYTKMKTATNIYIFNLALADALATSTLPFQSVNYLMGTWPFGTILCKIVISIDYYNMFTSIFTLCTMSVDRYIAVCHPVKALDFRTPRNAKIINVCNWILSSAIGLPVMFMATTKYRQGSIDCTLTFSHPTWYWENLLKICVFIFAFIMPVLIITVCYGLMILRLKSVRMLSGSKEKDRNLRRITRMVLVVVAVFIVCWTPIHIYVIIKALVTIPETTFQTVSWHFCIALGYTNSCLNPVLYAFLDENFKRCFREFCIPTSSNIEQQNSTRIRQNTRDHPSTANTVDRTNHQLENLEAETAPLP
Target sequence (P41143 whole entry, looked up): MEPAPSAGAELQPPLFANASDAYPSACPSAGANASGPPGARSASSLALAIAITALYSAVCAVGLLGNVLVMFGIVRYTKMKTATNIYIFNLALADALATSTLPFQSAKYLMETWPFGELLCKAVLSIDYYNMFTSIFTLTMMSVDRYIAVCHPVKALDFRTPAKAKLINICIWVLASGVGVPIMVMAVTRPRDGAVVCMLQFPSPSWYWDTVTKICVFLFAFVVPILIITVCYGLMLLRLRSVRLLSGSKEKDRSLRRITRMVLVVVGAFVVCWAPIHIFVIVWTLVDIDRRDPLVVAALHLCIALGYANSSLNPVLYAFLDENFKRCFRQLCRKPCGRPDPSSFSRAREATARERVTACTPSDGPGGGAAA
OPRM1-OPRD1 inv = inverse agonist of human OPRM1-OPRD1 heterodimerization; inhibition, % at 9.3 µM; cell-based MOR-DOR heterodimer luminescence, inverse agonism; P35372+P41143; 340,000 tested, 0.21% active; in the data active = inhibition above about 22%, passing the limit was not always enough;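 also: 0% = cells with DMSO and 100% = wells without cells with DMSO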
HTR5A inv ctr = inverse agonist of human HTR5A in OPRM1-OPRD1 counter-screen. inhibition, % at 9.3 µM. HTR5A cell line, luminescence, inverse agonism. P47898. 340,000 tested, 0.083% active; in the data active = inhibition mostly above about 23%, no sharp cut-off; inactive = mostly below about 18%;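 also: 0% = cells with DMSO and 100% = no-cell wells with DMSO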
m5-HT2A agonist = activates the mouse 5-HT2A serotonin receptor; P35363; CHO-K1 mHTR2A beta-arrestin complementation, luminescence; percent of 30 µM serotonin response; activation, % at 7.6 µM; 360,000 tested, 0.66% active;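 active = activation above a run cutoff, the mean activation of all tested compounds plus 3 SD, cut at about 14% in these data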;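 also: 0% = plate median of compound wells and 100% = 30 µM serotonin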
HTR5A ag ctr = HTR5A agonism, opioid heterodimer counter-screen; P47898; HTR5A agonist assay, luminescence, cell-based; activation, % at 9.3 µM; 340,000 tested, 0.61% active; in the data active = activation mostly above about 9.5%, no sharp cut-off; inactive = mostly below about 7.6%;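 also: 0% = cells with vehicle only and 100% = reference agonist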
HGIII-sPLA2 inh = Inhibits HGIII-sPLA2 liposome hydrolysis, primary screen; AID 743126; QFRET BODIPY PC-A2 liposome hydrolysis, fluorescence; inhibition, % at 12.2 µM; 370,000 tested, 0.56% active;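 active = inhibition above mean plus 3 SD of compounds lying within the high and low control bounds, cut at about 19% in these data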;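 also: 0% = median of test compound wells and 100% = no enzyme DMSO wells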
sPLA2 confirm = human GIII-sPLA2 inhibition, confirmation. shares compounds with HGIII-sPLA2 inh. recombinant hGIII-sPLA2, BODIPY PC-A2 QFRET fluorescence. inhibition, % at 12.2 µM. 2,000 tested, 34% active. AID 743280;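 active = mean inhibition across triplicates above the hit cutoff set in the earlier primary screen, cut at about 19% in these data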;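 also: 0% = enzyme with DMSO and 100% = DMSO wells lacking enzyme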
535nm interf = 535nm fluorescence interference, HGIII-sPLA2 counter-screen; inhibition, % at 12.2 µM; 2,000 tested, 8.5% active; shares compounds with HGIII-sPLA2 inh; BODIPY FL product fluorescence interference, QFRET;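 active = average inhibition above the solvent-only control mean plus 3 SD, cut at about 6% in these data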;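 also: 0% = DMSO with substrate plus product and 100% = DMSO with substrate alone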
535nm interf DR = interferes with 535nm fluorescence in dose response counter-screen | 240 tested, under 10 active | shares compounds with HGIII-sPLA2 inh | IC50, µM | BODIPY FL product fluorescence interference, cell-free;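 active = IC50 at or below 10 µM; inactive = IC50 above 10 µM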
* hit, by the source's call; nt = no result given. This is a sample that favours compounds with a hit; in the whole collection about 2.2% have one here.

SMILES	MOR-DOR ag	OPRM1-OPRD1 inv	HTR5A inv ctr	m5-HT2A agonist	HTR5A ag ctr	HGIII-sPLA2 inh	sPLA2 confirm	535nm interf	others
O=C(Nc1nnc(SCC(=O)N2CCCc3ccccc32)s1)c1ccc2ccccc2c1	-3	15	6	5	-4	20*	-49	-9
CC(C)NC(=O)C1CCN(c2cncnc2)CC1	nt	nt	nt	nt	nt	12	nt	nt
O=C(CCNc1ccc(F)cc1)c1cc2ccccc2o1	8	-35	7	-1	-3	-2	nt	nt
CCCCSc1nnc(-c2ccc(C)cc2)c2ccccc12	3	-14	-8	1	-1	24*	-1	-11
CCN=c1scc(C)n1/N=C/c1ccc(O)c(O)c1O	3	-14	1	0	0	22*	24*	-11
CC1(C)CC(=O)C(N=Nc2ccc(C(F)(F)F)cc2[N+](=O)[O-])=C(O)C1	nt	nt	nt	10	nt	20*	10	-4
CC(C)NC(=O)CCN1C(=O)c2ccccc2Sc2ncccc21	-2	14	-14	-2	4	1	nt	nt
N#Cc1c(SCC(N)=O)nsc1SCc1ccc(Cl)cc1	-1	5	4	-1	-2	30*	9	-10
CCN(CC)C(=O)c1ccc2sc([C@H]3C[C@H](O)[C@@H](CO)O3)nc2c1	nt	nt	nt	-3	nt	22*	4	-6
S=c1[nH]nc2ccc3ccccc3n12	nt	nt	nt	3	nt	26*	23*	0
CCOC(=O)C(=NC(C)CC)NNc1cccc(C(F)(F)F)c1 (stereo not given)	15	-81	0	1	0	24*	35*	1	535nm interf DR=>122
Cc1cc(NC(=O)CSCC(=O)Nc2nc3ccc(F)cc3s2)no1	-1	5	-4	9	-5	-5	nt	nt
OC(c1ccccc1)c1ccccc1CN1CCCNC1=S (stereo not given)	nt	nt	nt	-2	nt	19*	10	-1
COc1cc(/C=N/NC(=O)c2ccccc2O)ccc1OCC(=O)Nc1ccccc1	-3	17	18	2	2	-7	nt	nt
O=C(Nc1ccccc1)c1cn(CCBr)cn1	-1	6	11	5	5	20*	6	-6
O=C(NC1CCCC1)c1cc(-c2ccc(Cl)cc2)on1	1	-5	-5	-6	2	19*	-4	-8
Cc1ccc(/C=N/NC(=O)CSc2nc3ccccc3c(=O)n2-c2ccccc2)s1	-1	7	8	1	-3	19*	3	2
Cc1cc(C(=O)NNC(=S)Nc2cccc(C(F)(F)F)c2)nn1C	-1	8	-5	-7	-2	47*	42*	2	535nm interf DR=>122
CCC(=O)Nc1ccc2c(c1)C(=O)N(C)[C@@H]1CC[C@@H](CC(=O)NCc3ccc(OC)cc3)O[C@H]1CO2	nt	nt	nt	nt	nt	19*	1	-5
COc1ccc(NC(=O)c2ccccc2NC(=O)c2ccccc2C(=O)O)c(OC)c1	-3	15	5	12	-2	22*	0	-1
C=CCn1c(-c2csc3c2CCC(C)C3)n[nH]c1=S (stereo not given)	4	-19	-30	0	-1	21*	20*	5
c1nc(NCC2CCCCO2)c2cc(-c3ccc4c(c3)OCO4)ccc2n1 (stereo not given)	nt	nt	nt	nt	nt	3	nt	nt
CCCN1C(=O)c2n[nH]c(C)c2C1c1ccc2c(c1)OCO2 (stereo not given)	nt	nt	nt	nt	nt	6	nt	nt
O=C(c1ccc(-c2cc(O)c3ncccc3c2)cc1)N1CCNCC1	-1	6	-1	-6	-4	23*	-11	-22
COc1ccc(C(=O)c2[nH]c(N)c(C(=O)c3ccccc3)c2-c2ccc(OC)c(OC)c2)cc1	nt	nt	nt	nt	nt	9	nt	nt
SMILES	MOR-DOR ag	OPRM1-OPRD1 inv	HTR5A inv ctr	m5-HT2A agonist	HTR5A ag ctr	HGIII-sPLA2 inh	sPLA2 confirm	535nm interf	others
COc1ccc(/C=C/C(=O)NC(=S)NNC(=O)c2ccco2)cc1OC	-5	24	5	6	-3	20*	25*	-23
COc1ccc2[nH]c3c(c2c1)CCN[C@]31C(=O)N(C)c2ccc(Br)cc21	nt	nt	nt	nt	nt	-10	nt	nt
CN1CCCCC(NC(=O)COCc2ccccc2)C1=O (stereo not given)	nt	nt	nt	nt	nt	6	nt	nt
OC1CCN(c2cc(-c3ccccc3)nc3cc(-c4ccc(F)cc4)nn23)CC1	-2	9	-3	0	1	4	nt	nt
O=C(NCc1ccco1)Nc1c(Cl)cc(Cl)cc1Cl	nt	nt	nt	nt	nt	0	nt	nt
Clc1ccc(-c2cc(-c3nnc4sc(Cc5cccs5)nn34)[nH]n2)cc1	nt	nt	nt	nt	nt	-62	nt	nt
O=C(CSc1nc2ccccc2c(=O)n1-c1ccc(Cl)cc1)NNC(=S)Nc1ccccc1	nt	nt	nt	nt	nt	33*	27*	4
Cc1ccc(Cn2c([N+](=O)[O-])cnc2C)cc1	-1	4	3	-2	0	22*	8	0
CSc1ccc(CNc2ccc(C)cc2)cc1	4	-22	-2	7	10	22*	16	4
CCOc1ccc(/C=N/NC(=O)C(=O)NCc2ccco2)cc1	0	0	8	5	5	20*	-6	-3
CN(CCOC(=O)c1cccs1)C1CN(Cc2cn(Cc3ccccc3Cl)nn2)S(=O)(=O)C1 (stereo not given)	nt	nt	nt	nt	nt	13	nt	nt
COc1ccc(Cn2cc(COC(=O)Nc3ccc(F)cc3)nn2)cc1	nt	nt	nt	nt	nt	-8	nt	nt
Nc1sc(-c2ccccc2)cc1C(=O)NCCN1CCOCC1	nt	nt	nt	-8	nt	20*	7	-7
COC(=O)c1ccc2c(C(C)c3ccccc3O)c[nH]c2c1 (stereo not given)	nt	nt	nt	nt	nt	-62	nt	nt
O=C(c1ccc(C#Cc2ccccc2)cc1)N1CCC(O)CC1	nt	nt	nt	nt	nt	-6	nt	nt
CC(=O)C1=C(C)N(Cc2ccc(F)cc2)C(=S)NC1c1ccc(Cl)cc1 (stereo not given)	nt	nt	nt	nt	nt	3	nt	nt
COc1ccc(C=C2NC(=S)NC2=O)cc1	-2	12	12	3	-3	25*	11	-3
COc1cc([N+](=O)[O-])c(C(=O)N2CCOCC2)c([N+](=O)[O-])c1	5	-35	-12	2	2	20*	5	0
CCN(CC)c1ccc(NC(=O)C2=CC=CN3CCS(=O)(=O)N=C23)cc1	-5	19	-6	-1	2	21*	8	1
COc1ccc(NC(=O)C(=O)N/N=C/c2cccnc2)c(OC)c1	-2	14	3	2	-1	20*	4	-7
COc1cccc(/C=C2\CC3(OC(=O)c4ccc(F)cc4)CCCN2C3)c1 (stereo not given)	nt	nt	nt	nt	nt	-8	nt	nt
COc1cccc(N(C(=O)c2snc(C(N)=O)c2N)C(C(=O)NCC2CCCO2)c2cccs2)c1 (stereo not given)	0	-3	8	4	-3	-3	nt	nt
